Data: publication PMC5540273 (PLoS ONE, 2017)

The compounds below were run on TAOK3. Conditions: concentration: 1 μM, replicates: in singlicate; n = 1.
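Also: KINOMEscan kinase panel screen.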

Row | Compound | %Inh
1 | Cl.c1ccc(-c2n[nH]cc2-c2ccnc(-c3ccc(CN4CCOCC4)cc3)c2)nc1 [GW776245] | 0%
2 | Cc1nnc(-c2ccc3occ(-c4ccc(S(C)=O)cc4)c3c2)[nH]1 (stereo not drawn) | 0%
3 | Cn1ccc2ncnc(Oc3ccc(Nc4nc5ccccc5[nH]4)cc3)c21 | 0%
4 | COc1cc2ncn(-c3cc(OCC4CCCO4)c(C(N)=O)s3)c2cc1OC (stereo not drawn) [GSK204607] | 0%
5 | Cc1cccc(-c2nc(-c3ccc(S(C)(=O)=O)cc3)sc2-c2ccnc(NCCc3ccccc3)c2)c1 | 0%
6 | COC(=O)c1c(-c2ccccc2)c2cc(C(=O)O)ccc2c(=O)n1Cc1ccccc1 | 0%
7 | Cl.Oc1ccc(-c2nc(-c3ccccc3)[nH]c2-c2ccncc2)cc1 [SB-428218] | 0%
8 | CC(=O)Nc1nc2cnc(Nc3cc(NC(=O)c4cccc(CCC#N)c4)ccc3C)nc2s1 | 0%
9 | CSc1nn2c(=O)cc(N3CCOCC3)nc2n1Cc1cccc(C(F)(F)F)c1C [GSK2363608] | 0%
10 | O=C(Nc1n[nH]c2nc(-c3nccs3)c(Br)cc12)C1CCCC1 [SB-742609] | 0%
11 | CCn1c(-c2ccccn2)nc2cnccc21 [SB-736398] | 0%
12 | NC(=O)c1nnc2ccccc2c1N | 3%
13 | COc1ccc(Nc2nccc(NCCNC(=O)Nc3ccccc3F)n2)cc1 [GSK1379901] | 0%
14 | Cc1cc(N2Cc3ccccc3C2)nc(Nc2ccc(S(=O)(=O)N3CCOCC3)cc2)n1.Cl [GSK1669917] | 0%
15 | CC1=C(C(=O)Nc2cc3cn[nH]c3cc2F)C(c2ccc(C(F)(F)F)cc2)CC(=O)N1 (stereo not drawn) [GSK429286] | 0%
16 | COC(=O)c1c(-c2ccccc2)c2cc(OC)ccc2c(=O)n1Cc1ccccc1 | 0%
17 | O=C(O)COc1ncnc2cc(-c3ccc4[nH]ncc4c3)sc12 | 0%
18 | Nc1nc(-c2nccs2)c(-c2ccnc3ccccc23)s1 [GW693542] | 0%

Row | Compound | %Inh
19 | Cn1cncc1-c1ccc2ncnc(Nc3ccc(OCc4ccccc4)cc3)c2c1 [GW320571] | 0%
20 | O=C(Nc1ccc2c(c1)OCO2)NC1CCN(c2ccnc(Nc3ccc(F)cc3)n2)C1 (stereo not drawn) [GSK1379724] | 0%
21 | Cc1ccccc1-n1cnc2c(N)ncnc21 [SKF-97510] | 0%
22 | Cn1ccc2ncnc(Oc3ccc(NC(=O)Nc4ccccc4)cc3)c21 | 0%
23 | O=C1NC(=O)C(N2CCc3ccccc32)=C1c1ccccc1Cl [SB-373598] | 15%
24 | O=C(Nc1ccccc1)Nc1cccc(Oc2ccc3nccn3n2)c1 | 0%
25 | Nc1ncnc2[nH]c(-c3ccccc3)nc12 [AH5015] | 9%
26 | CS(=O)(=O)c1ccc(-c2c(-c3ncn[nH]3)sc(N3CCOCC3)c2C#N)cc1 | 0%
27 | Cc1c(O)cccc1Nc1ccnc2ccc(C(F)(F)F)cc12.Cl [GW466413] | 0%
28 | CS(=O)(=O)c1ccc(-c2nc3n(c2-c2ccncc2)CCC3)cc1 [SKF-105942] | 0%
29 | Cc1cc(NCC(c2ccccc2)c2ccccc2)nc(NCc2ccc(C(F)(F)F)cc2)n1 [GW497681] | 0%
30 | Cl.NC(=O)c1cccc(Nc2nccc(Nc3ccc(Oc4cccc(Cl)c4)c(Cl)c3)n2)c1 [GW659008] | 0%
31 | CC(C)(C)c1ccc(C(=O)Nc2cn3cc(Cl)ccc3n2)cc1 | 0%
32 | O=c1cc(N2CCOCC2)nc2n(Cc3cccc(Cl)c3Cl)ccn12 [GSK2286295] | 0%
33 | CCCc1ccc(S(=O)(=O)NC2CCN(c3ccnc(Nc4ccc(F)cc4)n3)C2)cc1 (stereo not drawn) [GSK1379715] | 0%
34 | O=S(=O)(c1ccc(-c2ccnc3[nH]ccc23)cc1)N1CCCC1 [GSK846226] | 0%
35 | COc1ccc(C2=C(Nc3cccc(C(=O)O)c3)C(=O)NC2=O)cc1 [SB-390765] | 23%

What follows are compounds tested on TBK1. Conditions: concentration: 1 μM, replicates: in singlicate; n = 1.

Row | Compound | %Inh
36 | Cl.c1ccc(-c2n[nH]cc2-c2ccnc(-c3ccc(CN4CCOCC4)cc3)c2)nc1 [GW776245] | 61%
37 | Cc1nnc(-c2ccc3occ(-c4ccc(S(C)=O)cc4)c3c2)[nH]1 (stereo not drawn) | 0%
38 | Cn1ccc2ncnc(Oc3ccc(Nc4nc5ccccc5[nH]4)cc3)c21 | 0%
39 | COc1cc2ncn(-c3cc(OCC4CCCO4)c(C(N)=O)s3)c2cc1OC (stereo not drawn) [GSK204607] | 23%
40 | Cc1cccc(-c2nc(-c3ccc(S(C)(=O)=O)cc3)sc2-c2ccnc(NCCc3ccccc3)c2)c1 | 24%
41 | COC(=O)c1c(-c2ccccc2)c2cc(C(=O)O)ccc2c(=O)n1Cc1ccccc1 | 6%
42 | Cl.Oc1ccc(-c2nc(-c3ccccc3)[nH]c2-c2ccncc2)cc1 [SB-428218] | 18%
43 | CC(=O)Nc1nc2cnc(Nc3cc(NC(=O)c4cccc(CCC#N)c4)ccc3C)nc2s1 | 24%
44 | O=C(Nc1n[nH]c2nc(-c3nccs3)c(Br)cc12)C1CCCC1 [SB-742609] | 0%
45 | CCn1c(-c2ccccn2)nc2cnccc21 [SB-736398] | 0%
46 | NC(=O)c1nnc2ccccc2c1N | 40%
47 | COc1ccc(Nc2nccc(NCCNC(=O)Nc3ccccc3F)n2)cc1 [GSK1379901] | 21%
48 | Cc1cc(N2Cc3ccccc3C2)nc(Nc2ccc(S(=O)(=O)N3CCOCC3)cc2)n1.Cl [GSK1669917] | 30%
49 | CC1=C(C(=O)Nc2cc3cn[nH]c3cc2F)C(c2ccc(C(F)(F)F)cc2)CC(=O)N1 (stereo not drawn) [GSK429286] | 4%
50 | COC(=O)c1c(-c2ccccc2)c2cc(OC)ccc2c(=O)n1Cc1ccccc1 | 0%
51 | O=C(O)COc1ncnc2cc(-c3ccc4[nH]ncc4c3)sc12 | 11%
52 | Nc1nc(-c2nccs2)c(-c2ccnc3ccccc23)s1 [GW693542] | 5%

Row | Compound | %Inh
53 | Cn1cncc1-c1ccc2ncnc(Nc3ccc(OCc4ccccc4)cc3)c2c1 [GW320571] | 0%
54 | O=C(Nc1ccc2c(c1)OCO2)NC1CCN(c2ccnc(Nc3ccc(F)cc3)n2)C1 (stereo not drawn) [GSK1379724] | 0%
55 | Cc1ccccc1-n1cnc2c(N)ncnc21 [SKF-97510] | 7%
56 | Cn1ccc2ncnc(Oc3ccc(NC(=O)Nc4ccccc4)cc3)c21 | 30%
57 | O=C1NC(=O)C(N2CCc3ccccc32)=C1c1ccccc1Cl [SB-373598] | 19%
58 | O=C(Nc1ccccc1)Nc1cccc(Oc2ccc3nccn3n2)c1 | 10%
59 | Nc1ncnc2[nH]c(-c3ccccc3)nc12 [AH5015] | 10%
60 | CS(=O)(=O)c1ccc(-c2c(-c3ncn[nH]3)sc(N3CCOCC3)c2C#N)cc1 | 14%
61 | Cc1c(O)cccc1Nc1ccnc2ccc(C(F)(F)F)cc12.Cl [GW466413] | 0%
62 | CS(=O)(=O)c1ccc(-c2nc3n(c2-c2ccncc2)CCC3)cc1 [SKF-105942] | 27%
63 | Cc1cc(NCC(c2ccccc2)c2ccccc2)nc(NCc2ccc(C(F)(F)F)cc2)n1 [GW497681] | 22%
64 | Cl.NC(=O)c1cccc(Nc2nccc(Nc3ccc(Oc4cccc(Cl)c4)c(Cl)c3)n2)c1 [GW659008] | 7%
65 | CC(C)(C)c1ccc(C(=O)Nc2cn3cc(Cl)ccc3n2)cc1 | 0%
66 | O=c1cc(N2CCOCC2)nc2n(Cc3cccc(Cl)c3Cl)ccn12 [GSK2286295] | 19%
67 | CCCc1ccc(S(=O)(=O)NC2CCN(c3ccnc(Nc4ccc(F)cc4)n3)C2)cc1 (stereo not drawn) [GSK1379715] | 0%
68 | O=S(=O)(c1ccc(-c2ccnc3[nH]ccc23)cc1)N1CCCC1 [GSK846226] | 33%
69 | COc1ccc(C2=C(Nc3cccc(C(=O)O)c3)C(=O)NC2=O)cc1 [SB-390765] | 11%
